# RE007 growth inh = less growth of the S. pombe RE007 Vpr strain. Potency, µM (series often up to 92.2 µM), inactives show at the top dose activity change, negative = less growth, usual class: inhibitors. S. pombe RE007 Vpr strain, BacTiter-Glo ATP luminescence, 24 h. actives 0.21% (n = 360,000); active means well fitted falling curve with a large enough effect; inconclusive means small, poorly fitted or top-dose-only effect; inactive means no such curve, though single readings can be large or run the other way; further: potency means the concentration at half of the fitted maximal effect; on the % scale 0 is the no-effect control and ±100 the full control effect; nearly all actives have a fitted effect of over 50% in size
#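 Fission yeast strain RE007, carrying one chromosomally integrated HIV-1 vpr copy, was seeded at OD 0.01 in PMG+AL medium with 23 nL pinned compound. After 24 h at 30 °C and 99% humidity, viability was read by BacTiter-Glo luminescence.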
# Shiga toxin inh = Shiga toxin inhibition | actives 9.2% (n = 290,000) | Vero cells, Shiga toxin protein synthesis inhibition reporter | inhibition, % at 38.7 µM; in the data active means inhibition mostly above about 28%, no sharp cut-off; inactive means mostly below about 43%; further: 0% is about no effect
# LmPK inhibitor = LmPK (Leishmania mexicana) enzyme inhibition; purified LmPK, Kinase-Glo ATP luminescence, 1 h; Potency, µM (doses to about 57.5 µM), inactives show at the highest dose activity change, negative = inhibition, actives largely listed as inhibitors; actives 0.37% (n = 290,000); AID 1721; Q27686; further: potency means the concentration at half of the fitted maximal effect; on the % scale 0 is the no-effect control and ±100 the full control effect
#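 In 50 mM imidazole pH 7.2 with 7 mM MgCl2, LmPK (0.1 nM) turned over PEP (0.5 mM) and ADP (0.1 mM) for 1 h at room temperature. Luciferase read-out of ATP.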
# Giardia FBPA inh-1 = inhibitors of Giardia lamblia fructose-1,6-bisphosphate aldolase; A8B2U2; purified Giardia FBPA; Potency, µM (doses to about 59.6 µM), without a hit: at the top dose activity, negative = inhibition, hits mostly inhibitors; actives 0.71% (n = 290,000); AID 2451; further: potency means the concentration at half of the fitted maximal effect; on the % scale 0 is the no-effect control and ±100 the full control effect; nearly all actives have a fitted effect of over 55% in size
# Target sequence (A8B2U2 whole entry, looked up): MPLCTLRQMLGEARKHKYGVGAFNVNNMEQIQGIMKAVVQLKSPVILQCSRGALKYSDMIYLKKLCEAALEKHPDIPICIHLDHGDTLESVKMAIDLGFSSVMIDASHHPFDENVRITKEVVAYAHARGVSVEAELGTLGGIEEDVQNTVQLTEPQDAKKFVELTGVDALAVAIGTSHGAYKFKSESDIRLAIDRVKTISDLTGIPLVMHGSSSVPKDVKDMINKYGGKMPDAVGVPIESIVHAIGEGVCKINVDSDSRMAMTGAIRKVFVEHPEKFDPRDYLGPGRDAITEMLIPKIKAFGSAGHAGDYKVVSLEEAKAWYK
#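 40 nM FBPA preincubated 10 min at RT with compound (up to 57.5 uM final), then substrate plus GAPDH/TPI/NAD/arsenate coupling and diaphorase/resazurin added. Fluorescence read after 20 min at RT, 525/598 nm.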
# Tb PYK inh = T. brucei pyruvate kinase inhibition | Potency, µM (series often up to 76.8 µM), without a hit: top-dose activity, negative = inhibition, actives largely listed as inhibitors | TbPYK enzyme, Kinase-Glo Plus ATP luminescence, 45 min | AID 624173 | Q57TT1 | actives 0.12% (n = 410,000); further: potency means the concentration at half of the fitted maximal effect; on the % scale 0 is the no-effect control and ±100 the full control effect; nearly all actives have a fitted effect of over 50% in size
#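 ADP (130 uM final) triggers the TbPYK reaction after compound addition; incubation is 45 min at room temperature. Kinase-Glo Plus is then added and luminescence imaged. Normalized data are fitted to concentration-effect curves.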
# CHX counter = counter-screen hit for Shiga toxin inhibitors, cycloheximide; AID 2314; max response, %; actives 12% (n = 300,000); cell reporter, cycloheximide protein synthesis inhibition counterscreen; in the data active means max response mostly above about 13%, no sharp cut-off; inactive means mostly below about 14%; further: read at 38.3 µM for the half of the compounds with a filed dose; 0% is about no effect
# Giardia growth = blocks growth of Giardia lamblia trophozoites | shares compounds with Giardia FBPA inh-1 | AID 2785 | Potency, µM (top dose mostly 57.5 µM), for the others: at the top dose activity change, negative = inhibition, most hits filed as inhibitors | Giardia lamblia trophozoite growth inhibition | actives 5% (n = 1,500);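 further: potency means the concentration at half of the fitted maximal effect; trophozoites exposed to compound for 48 h at 37 °C; on the % scale 0 is the no-effect control and ±100 the full control effect; nearly all actives have a fitted effect of over 70% in size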
# Mammal cell tox = toxic to mammalian cells in Giardia aldolase counter-screen. shares compounds with Giardia FBPA inh-1. mammalian cell viability counter-screen, qHTS. Potency, µM (titrated, usually from 57.5 µM), for the others: at the highest dose viability change, negative = toxicity, hits mostly inhibitors. actives 4% (n = 1,500). AID 2786;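 further: Chinese hamster ovary cells used as mammalian cytotoxicity surrogate; viability measured as cellular ATP by luminescence; potency means the concentration at half of the fitted maximal effect; compound exposure lasted 48 h before reading; on the % scale 0 is the no-effect control and ±100 the full control effect; nearly all actives have a fitted effect of over 60% in size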
# Giardia FBPA inh-2 = confirmation of Giardia fructose-bisphosphate aldolase inhibitors; shares compounds with Giardia FBPA inh-1; purified Giardia aldolase enzyme activity, qHTS; Potency, µM (series often up to 57.5 µM), inactives show at the highest dose activity change, negative = inhibition, most hits filed as inhibitors; actives 5% (n = 1,500); further: potency means the concentration at half of the fitted maximal effect; on the % scale 0 is the no-effect control and ±100 the full control effect; nearly all actives have a fitted effect of over 45% in size
# Rabbit aldolase = rabbit FBP aldolase inhibition by Giardia aldolase hits; shares compounds with Giardia FBPA inh-1; Rabbit muscle FBPA enzyme inhibition, selectivity counter-screen; Potency, µM (doses to about 57.5 µM), for the others: at the top dose activity, negative = inhibition, actives largely listed as inhibitors; actives 4% (n = 1,500); further: potency means the concentration at half of the fitted maximal effect; on the % scale 0 is the no-effect control and ±100 the full control effect; nearly all actives have a fitted effect of over 60% in size
# Target sequence (P00883 whole entry, looked up): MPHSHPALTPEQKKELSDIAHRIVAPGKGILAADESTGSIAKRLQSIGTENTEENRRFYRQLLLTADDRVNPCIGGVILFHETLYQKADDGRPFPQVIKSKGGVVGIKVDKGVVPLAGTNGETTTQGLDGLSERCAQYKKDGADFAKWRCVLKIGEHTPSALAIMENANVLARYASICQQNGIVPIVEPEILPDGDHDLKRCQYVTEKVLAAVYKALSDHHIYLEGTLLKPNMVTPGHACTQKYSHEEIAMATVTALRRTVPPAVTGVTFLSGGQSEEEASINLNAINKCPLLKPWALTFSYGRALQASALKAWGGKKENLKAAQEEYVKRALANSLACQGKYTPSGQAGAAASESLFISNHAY
# GAPDH counter = counter-screen for Giardia aldolase inhibitors: GAPDH coupling enzyme | shares compounds with Giardia FBPA inh-1 | GAPDH coupling enzyme counterscreen, biochemical, qHTS | Potency, µM (top dose mostly 57.5 µM), for the others: at the top dose activity change, negative = inhibition, usual class: inhibitors | actives 6% (n = 1,500) | AID 2795; further: potency means the concentration at half of the fitted maximal effect; on the % scale 0 is the no-effect control and ±100 the full control effect; nearly all actives have a fitted effect of over 55% in size
# * marks the source's active call; other numbers are inactive results; ? = inconclusive; . = no result given; [ ] = remark or other dose. The sample as a whole holds a higher share of hits than the screen did. Unless noted, the call rests on the fitted dose curve; in most records, active means well fitted curve in the direction sought with a large enough effect; inconclusive means small, poorly fitted or top-dose-only effect, or another doubt; inactive means no such curve, though single readings can be large; an effect the other way counts as inactive or inconclusive.
SMILES,RE007 growth inh,Shiga toxin inh,LmPK inhibitor,Giardia FBPA inh-1,Tb PYK inh,CHX counter,Giardia growth,Mammal cell tox,Giardia FBPA inh-2,Rabbit aldolase,GAPDH counter
CCc1noc(-c2ccc(NC(C)c3ccccc3)c([N+](=O)[O-])c2)n1 (stereo unspecified),.,.,.,.,6%,.,.,.,.,.,.
COc1ccc(-c2nnc(NC(=O)c3ccccc3C)o2)cc1,-13%,14,4%,16µM*,2%,-1,?,-15%,-1%,-6%,-10%
COc1ccccc1NC(=O)NCC(=O)Nc1ccc(F)c(F)c1,5%,15,0%,0%,0%,9,.,.,.,.,.
Cc1nnc(NC(=O)c2ccc(S(=O)(=O)N3CCc4ccccc4C3)cc2)o1,18%,-9,6%,18µM*,5%,-3,?,1%,-7%,7%,6%
COCc1nnc(NC(=O)c2ccc(S(=O)(=O)N3CCCc4ccccc43)cc2)o1,16%,-8,-5%,18µM*,0%,7,1%[10.4 µM],-12%,-2%,11%,0%
CCc1nnc(NC(=O)CN2CCCC(C)C2)s1 (stereo unspecified),6%,-6,0%,4µM*,-1%,-2,-8%[10.4 µM],16%,3%,4%,15%
O=C(CSc1nc2c([nH]c3ccccc32)c(=O)n1-c1ccccc1)N1CCc2ccccc21,.,.,.,.,-2%,.,.,.,.,.,.
CNC(=S)N(C)CCc1cc2c(c(OC)c1C=C1C(=O)NC(=O)NC1=O)OCO2,3%,-15,-2%,7.1µM*,-10%,0,-9%[38.3 µM],-6%,-9%,1%,3%
NC(=O)c1ccc(/C=N/O)nc1,-2%,17,2%,18µM*,-7%,-3,?,3%,3%,6%,2%
COCCNC(=S)N/N=C(\C)c1ccccc1OC,1%,-2,1%,-22%,0%,-2,.,.,.,.,.
CN1CCN(S(=O)(=O)c2cccs2)CC1,-11%,-5,6%,-2%,-5%,-3,.,.,.,.,.
O=C1c2ccccc2C(Nc2cccnc2)N1Cc1ccc2c(c1)OCO2 (stereo unspecified),-7%,-12,0%,6%,1%,-6,.,.,.,.,.
CCn1ncc(-c2ccnc3cc(C(=O)O)nn23)c1C,-23%,-24,-6%,16µM*,2%,-2,23%,25%,-2%,-4%,-2%
Cc1nn(-c2ccccc2)c(C)c1/C=N/Nc1nc2ccccc2[nH]1,-18%,149*,?,20µM*,-9%,82*,14µM*,25µM*,8%,0%,-16%
CC1CCN(S(=O)(=O)c2nnc(NC(=O)c3cccc([N+](=O)[O-])c3)s2)CC1,-5%,-9,1%,14µM*,-12%,9,-3%[10.4 µM],2%,16µM*,25µM*,16µM*
Cc1ccc(NS(=O)(=O)c2cc(NC(=O)c3ccc4c(c3)NC(=O)CS4)ccc2C)c(C)c1,3%,-6,1%,16µM*,?,-3,-12%,-19%,-4%,-1%,3%
C/C(CC(=O)Nc1ccc(Cl)c(Cl)c1)=N\NC(N)=S,0%,19,7%,10µM*,-6%,-3,2%,-5%,-3%,-2%,3%
Cc1[nH]c(=S)c(C#N)c(-c2ccco2)c1C(=O)N(C)C,27%,-5,11%,20µM*,?,8,?,8%,-2%,-3%,0%
CCOc1cccc(CC(=O)N2CCc3c([nH]c4ccc(OC)cc34)C2c2ccc(F)cc2)c1OCC (stereo unspecified),.,.,.,.,-2%,.,.,.,.,.,.
O=C(/C=C/c1ccc(Cl)cc1)NC(=S)N1C[C@H]2C[C@H](C1)c1cccc(=O)n1C2,-11%,-6,-3%,7.1µM*,-9%,-4,-22%,15%,4%,5%,4%
Cn1c(SCC(=O)Nc2sccc2C#N)nnc1C1CC1,-4%,.,.,.,-3%,.,.,.,.,.,.
CC(C)NC(=O)c1ccc(Cn2c(=O)c3cccn3c3cccnc32)cc1,.,.,.,.,0%,.,.,.,.,.,.
N#CC(C#N)=C(C#N)c1ccc(Nc2ccccc2)cc1,18%,.,-27%,22µM*,-5%,-1,?,-8%,-17%,-8%,-18%
CN(C)C(=S)NC(=O)c1cccc(Cl)c1,5%,-2,-2%,16µM*,-24%,2,7.1µM*,15%,-5%,10%,-6%
O=C(CNC(=O)c1ccccc1)c1ccccc1,1%,.,.,.,-1%,.,.,.,.,.,.
SMILES,RE007 growth inh,Shiga toxin inh,LmPK inhibitor,Giardia FBPA inh-1,Tb PYK inh,CHX counter,Giardia growth,Mammal cell tox,Giardia FBPA inh-2,Rabbit aldolase,GAPDH counter
Cc1ccc(C(C)C)c(OCC(=O)Nc2nc3c(s2)CCCC3)c1,.,.,.,.,-1%,.,.,.,.,.,.
Cn1c2ccccc2c2cc(/C=N/NC(=O)c3cc(O)ccc3O)ccc21,-13%,18,0%,25µM*,-13%,12*,-10%,1%,?,-7%,-29%
CCC(C(=O)OC(C)C(=O)Nc1ccc(Cl)cn1)c1ccccc1 (stereo unspecified),18%,-5,-1%,.,1%,2,.,.,.,.,.
O=C(Nc1nnc(S(=O)(=O)N2CCOCC2)s1)c1ccc(F)cc1,11%,-5,-1%,16µM*,3%,-2,?,-5%,?,?,40µM*
C[C@@H]1C(SC2Cn3cnc[n+]3C2)=C(C(=O)[O-])N2C(=O)[C@H]([C@@H](C)O)[C@@H]12 (stereo partly specified),.,.,.,.,2%,.,.,.,.,.,.
COc1ccccc1CC1S/C(=N/N=C/c2ccco2)NC1=O (stereo unspecified),?,-2,8%,2%,0%,0,.,.,.,.,.
Cc1ccc(/C(=N/Nc2ncnc3ccccc23)C(=O)O)cc1,-7%,93*,-5%,14µM*,-2%,80*,16%,-1%,8%,-12%,-4%

# High-throughput results from PubChem BioAssay.
